Results on seven sequences are retold here after PMC7862700, “An all-to-all approach to the identification of sequence-specific readers for epigenetic DNA modifications on cytosine”.

Common to all, as to assay: DAPPL (digital affinity profiling via proximity ligation, sequencing); 10 mM Tris-HCl pH 7.5, 50 mM NaCl, 1 mM DTT, 4% glycerol, room temperature, 30 min; GST-TFs on glutathione beads, 16-mer random dsDNA library, 0.1% formaldehyde crosslink after washing; high values mean tight binding
Settings in all cases: protein: recombinant; tags: N-terminal GST; dsDNA, one strand shown

Experiment [1] has as its target T1, FLI1 (Homo sapiens, UniProt Q01543 1-452).
T1 sequence: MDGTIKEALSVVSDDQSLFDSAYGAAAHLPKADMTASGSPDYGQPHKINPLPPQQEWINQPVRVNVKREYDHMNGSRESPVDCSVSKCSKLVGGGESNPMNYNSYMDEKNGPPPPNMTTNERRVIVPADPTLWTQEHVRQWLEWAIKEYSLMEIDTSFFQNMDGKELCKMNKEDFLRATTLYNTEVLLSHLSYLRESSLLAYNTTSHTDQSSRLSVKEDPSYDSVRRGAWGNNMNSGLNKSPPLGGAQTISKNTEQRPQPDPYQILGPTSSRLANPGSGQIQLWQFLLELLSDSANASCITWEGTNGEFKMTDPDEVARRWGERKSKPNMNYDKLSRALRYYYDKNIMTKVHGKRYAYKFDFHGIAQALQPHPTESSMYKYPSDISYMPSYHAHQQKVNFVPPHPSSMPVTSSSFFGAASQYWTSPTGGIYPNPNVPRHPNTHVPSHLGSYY
In short, it runs like this:
(§1)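 Binding signal is given per hexamer as its read frequency for a factor divided by its frequency in the tag-only sample. GST-fused human transcription factors were expressed in yeast, captured on glutathione beads, barcoded with DNA and pooled with that sample, then incubated with 200 nmole of a 16-mer random double-stranded DNA library in Tris/NaCl/DTT/glycerol buffer for 30 min at room temperature. The pools were then washed, crosslinked, proximity-ligated, amplified by PCR and sequenced on an Illumina NextSeq500.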

For experiment [2], the target named is T2, ELK1 (Homo sapiens, UniProt P19419 1-428).
T2 sequence: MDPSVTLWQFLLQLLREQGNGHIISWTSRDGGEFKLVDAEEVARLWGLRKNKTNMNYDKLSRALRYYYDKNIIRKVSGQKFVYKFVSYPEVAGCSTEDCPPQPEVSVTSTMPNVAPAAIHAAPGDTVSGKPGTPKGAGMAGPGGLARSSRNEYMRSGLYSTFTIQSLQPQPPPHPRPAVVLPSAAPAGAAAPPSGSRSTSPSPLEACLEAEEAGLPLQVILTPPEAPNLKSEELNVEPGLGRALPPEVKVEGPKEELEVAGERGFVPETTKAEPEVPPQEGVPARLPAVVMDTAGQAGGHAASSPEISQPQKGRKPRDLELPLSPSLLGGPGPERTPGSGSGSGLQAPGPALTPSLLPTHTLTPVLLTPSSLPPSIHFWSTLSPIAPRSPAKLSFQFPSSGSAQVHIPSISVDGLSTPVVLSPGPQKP
In short, it runs like this: as §1

Experiment [3] addresses T3, GABPA (Homo sapiens, UniProt Q06546 1-454).
T3 sequence: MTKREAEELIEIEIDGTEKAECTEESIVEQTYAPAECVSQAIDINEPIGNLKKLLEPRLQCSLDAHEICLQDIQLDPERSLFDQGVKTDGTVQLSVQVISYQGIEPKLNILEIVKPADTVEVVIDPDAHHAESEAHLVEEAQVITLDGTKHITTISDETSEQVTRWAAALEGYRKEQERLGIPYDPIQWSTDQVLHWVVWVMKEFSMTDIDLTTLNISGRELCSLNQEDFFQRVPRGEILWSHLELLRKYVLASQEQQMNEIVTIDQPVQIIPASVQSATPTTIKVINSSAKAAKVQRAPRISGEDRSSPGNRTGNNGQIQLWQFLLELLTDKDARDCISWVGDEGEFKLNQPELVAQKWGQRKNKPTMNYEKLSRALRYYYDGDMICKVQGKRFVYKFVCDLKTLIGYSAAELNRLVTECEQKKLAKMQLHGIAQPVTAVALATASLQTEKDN
In outline: as §1

The target in experiment [4] is T4, ERG (Homo sapiens, UniProt P11308 1-479).
T4 sequence: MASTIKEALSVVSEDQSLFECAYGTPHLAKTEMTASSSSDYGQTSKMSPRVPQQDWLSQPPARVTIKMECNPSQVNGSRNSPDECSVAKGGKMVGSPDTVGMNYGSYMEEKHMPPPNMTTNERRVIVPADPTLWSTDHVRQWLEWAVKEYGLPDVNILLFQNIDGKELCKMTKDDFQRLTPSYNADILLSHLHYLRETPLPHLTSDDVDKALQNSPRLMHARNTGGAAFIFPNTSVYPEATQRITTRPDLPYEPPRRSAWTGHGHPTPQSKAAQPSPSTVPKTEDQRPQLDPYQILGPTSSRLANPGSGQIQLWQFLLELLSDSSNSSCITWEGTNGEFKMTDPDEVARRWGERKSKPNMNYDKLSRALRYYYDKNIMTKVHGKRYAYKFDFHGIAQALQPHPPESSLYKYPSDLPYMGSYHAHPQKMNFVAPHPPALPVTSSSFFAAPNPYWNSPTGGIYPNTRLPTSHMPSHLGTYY
In short, it runs like this:
as §1

The target of experiment [5] is ELF1 (Homo sapiens, UniProt P32519 1-619). In outline:
as §1

In experiment [6] the target is T5, EHF (Homo sapiens, UniProt Q9NZC4 1-300).
T5 sequence: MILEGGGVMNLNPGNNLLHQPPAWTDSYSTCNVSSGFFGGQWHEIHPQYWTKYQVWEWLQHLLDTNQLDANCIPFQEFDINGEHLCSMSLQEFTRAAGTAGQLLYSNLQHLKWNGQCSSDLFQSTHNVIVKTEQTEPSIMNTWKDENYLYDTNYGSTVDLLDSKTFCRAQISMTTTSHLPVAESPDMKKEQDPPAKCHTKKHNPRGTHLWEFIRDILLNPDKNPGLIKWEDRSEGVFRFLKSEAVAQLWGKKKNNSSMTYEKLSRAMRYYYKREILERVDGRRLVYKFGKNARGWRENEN
In outline:
as §1

Experiment [7] has as its target SPI1 (Homo sapiens, UniProt P17947 1-270). In short, it runs like this: as §1
Experiment [8] addresses SPIB (Homo sapiens, UniProt Q01892 1-262). In short, it runs like this: as §1
Experiment [9] has as its target T6, ELK3 (Homo sapiens, UniProt P41970 1-407).
T6 sequence: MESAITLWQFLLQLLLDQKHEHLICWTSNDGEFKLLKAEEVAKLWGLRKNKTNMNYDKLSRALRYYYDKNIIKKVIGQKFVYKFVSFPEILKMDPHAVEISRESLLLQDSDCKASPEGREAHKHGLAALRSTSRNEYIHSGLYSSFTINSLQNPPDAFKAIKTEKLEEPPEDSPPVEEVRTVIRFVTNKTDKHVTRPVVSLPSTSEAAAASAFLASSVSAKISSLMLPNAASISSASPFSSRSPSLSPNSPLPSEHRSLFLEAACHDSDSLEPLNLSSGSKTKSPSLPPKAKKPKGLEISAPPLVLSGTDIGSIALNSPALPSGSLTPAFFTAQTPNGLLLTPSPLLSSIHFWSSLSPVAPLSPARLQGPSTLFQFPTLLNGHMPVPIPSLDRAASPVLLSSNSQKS
In short, it runs like this: as §1

Sequence of SPIB (Q01892 whole entry): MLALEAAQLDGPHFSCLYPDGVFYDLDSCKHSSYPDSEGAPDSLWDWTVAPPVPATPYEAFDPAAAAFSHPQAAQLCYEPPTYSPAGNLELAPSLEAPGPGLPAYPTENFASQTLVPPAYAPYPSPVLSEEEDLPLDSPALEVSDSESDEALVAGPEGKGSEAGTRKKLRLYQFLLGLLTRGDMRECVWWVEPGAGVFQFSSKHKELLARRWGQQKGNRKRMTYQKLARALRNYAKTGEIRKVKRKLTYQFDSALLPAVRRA
Sequence of ELF1 (P32519 whole entry): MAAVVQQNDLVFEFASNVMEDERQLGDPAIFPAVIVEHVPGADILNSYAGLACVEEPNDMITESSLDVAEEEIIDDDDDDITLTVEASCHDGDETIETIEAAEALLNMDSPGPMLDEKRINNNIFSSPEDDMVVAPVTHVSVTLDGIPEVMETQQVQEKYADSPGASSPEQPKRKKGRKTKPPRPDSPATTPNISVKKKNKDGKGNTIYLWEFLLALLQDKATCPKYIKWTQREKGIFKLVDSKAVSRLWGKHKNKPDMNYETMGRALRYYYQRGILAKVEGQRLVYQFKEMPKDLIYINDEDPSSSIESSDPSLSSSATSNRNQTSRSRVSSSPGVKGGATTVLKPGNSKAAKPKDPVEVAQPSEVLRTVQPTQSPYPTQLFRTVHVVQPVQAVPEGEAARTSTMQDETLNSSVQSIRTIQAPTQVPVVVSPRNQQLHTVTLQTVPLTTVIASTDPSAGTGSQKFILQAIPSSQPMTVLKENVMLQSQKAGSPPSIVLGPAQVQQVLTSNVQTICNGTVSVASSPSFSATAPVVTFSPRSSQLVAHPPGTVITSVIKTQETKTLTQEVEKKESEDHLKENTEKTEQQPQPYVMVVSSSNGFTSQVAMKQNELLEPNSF

For the sequence TATTTC, the binding signal in experiment [1] was 2.04 fold enrichment (6-mer frequency, TF over GST control); in [2], 2.09 fold enrichment (6-mer frequency, TF over GST control); in experiment [3], 2.06 fold enrichment (6-mer frequency, TF over GST control); in experiment [4], 2.32 fold enrichment (6-mer frequency, TF over GST control); in [5] it was 2.06 fold enrichment (6-mer frequency, TF over GST control); in [6], 2.21 fold enrichment (6-mer frequency, TF over GST control). Further, the binding signal is 2.02 fold enrichment (6-mer frequency, TF over GST control) in experiment [7]; 2.19 fold enrichment (6-mer frequency, TF over GST control) in experiment [8]; 2.21 fold enrichment (6-mer frequency, TF over GST control) in experiment [9].
As to TACAAC, the binding signal in experiment [1] is 1.16 fold enrichment (6-mer frequency, TF over GST control); in [2], 1.17 fold enrichment (6-mer frequency, TF over GST control); in experiment [3], 1.16 fold enrichment (6-mer frequency, TF over GST control); in experiment [4] it was 1.14 fold enrichment (6-mer frequency, TF over GST control); in [5], 1.16 fold enrichment (6-mer frequency, TF over GST control); in experiment [6], 1.14 fold enrichment (6-mer frequency, TF over GST control). Also, the binding signal is 1.08 fold enrichment (6-mer frequency, TF over GST control) in [7]; 1.18 fold enrichment (6-mer frequency, TF over GST control) in [8]; 1.23 fold enrichment (6-mer frequency, TF over GST control) in experiment [9].
With GATATC, the binding signal in experiment [1] was 1.55 fold enrichment (6-mer frequency, TF over GST control); in [2], 1.6 fold enrichment (6-mer frequency, TF over GST control); in experiment [3] it was 1.37 fold enrichment (6-mer frequency, TF over GST control); in [4], 1.9 fold enrichment (6-mer frequency, TF over GST control); in experiment [5], 1.46 fold enrichment (6-mer frequency, TF over GST control); in experiment [6], 1.44 fold enrichment (6-mer frequency, TF over GST control). The binding signal in experiment [7] is 1.4 fold enrichment (6-mer frequency, TF over GST control); in experiment [8], 1.58 fold enrichment (6-mer frequency, TF over GST control); in experiment [9], 1.51 fold enrichment (6-mer frequency, TF over GST control).
As for CTCTCC, the binding signal is 1.35 fold enrichment (6-mer frequency, TF over GST control) in experiment [1]; 1.33 fold enrichment (6-mer frequency, TF over GST control) in [2]; 1.37 fold enrichment (6-mer frequency, TF over GST control) in experiment [3]; 1.22 fold enrichment (6-mer frequency, TF over GST control) in [4]; 1.4 fold enrichment (6-mer frequency, TF over GST control) in experiment [5]; 1.34 fold enrichment (6-mer frequency, TF over GST control) in experiment [6]. For the same sequence, the binding signal in [7] is 1.41 fold enrichment (6-mer frequency, TF over GST control); in [8], 1.35 fold enrichment (6-mer frequency, TF over GST control); in experiment [9] it was 1.37 fold enrichment (6-mer frequency, TF over GST control).
As to ATGCAC, the binding signal in experiment [1] was 1.28 fold enrichment (6-mer frequency, TF over GST control); in [2], 1.33 fold enrichment (6-mer frequency, TF over GST control); in experiment [3], 1.33 fold enrichment (6-mer frequency, TF over GST control); in [4], 1.2 fold enrichment (6-mer frequency, TF over GST control); in experiment [5] it was 1.3 fold enrichment (6-mer frequency, TF over GST control); in [6], 1.21 fold enrichment (6-mer frequency, TF over GST control). Besides, the binding signal in experiment [7] was 1.3 fold enrichment (6-mer frequency, TF over GST control); in experiment [8] it was 1.34 fold enrichment (6-mer frequency, TF over GST control); in experiment [9], 1.34 fold enrichment (6-mer frequency, TF over GST control).
AATGGG: the binding signal in experiment [1] was 1.26 fold enrichment (6-mer frequency, TF over GST control); in experiment [2], 1.24 fold enrichment (6-mer frequency, TF over GST control); in experiment [3] it was 1.18 fold enrichment (6-mer frequency, TF over GST control); in [4], 1.16 fold enrichment (6-mer frequency, TF over GST control); in experiment [5], 1.2 fold enrichment (6-mer frequency, TF over GST control); in experiment [6], 1.29 fold enrichment (6-mer frequency, TF over GST control). Moreover, the binding signal in experiment [7] was 1.34 fold enrichment (6-mer frequency, TF over GST control); in experiment [8], 1.22 fold enrichment (6-mer frequency, TF over GST control); in [9], 1.08 fold enrichment (6-mer frequency, TF over GST control).
Consider AGCGAC, for which the binding signal in [1] was 1.09 fold enrichment (6-mer frequency, TF over GST control); in experiment [2], 1.15 fold enrichment (6-mer frequency, TF over GST control); in [3] it was 1.09 fold enrichment (6-mer frequency, TF over GST control); in experiment [4], 1.23 fold enrichment (6-mer frequency, TF over GST control); in [5], 1.17 fold enrichment (6-mer frequency, TF over GST control); in experiment [6], 1.23 fold enrichment (6-mer frequency, TF over GST control). Besides, the binding signal in experiment [7] was 1.06 fold enrichment (6-mer frequency, TF over GST control); in experiment [8], 1.16 fold enrichment (6-mer frequency, TF over GST control); in [9], 1.04 fold enrichment (6-mer frequency, TF over GST control).
